A word on the inhibition: it is the drop in the measured response relative to a control, in per cent.

Each structure is given as a SMILES string. Hit rate of the full screen: of about 370,000 compounds, about 2,800 (0.76%) were called active. Only a selection was taken, and actives are over-represented in it overall. Unmarked numbers belong to inactive results. Cut-off read from the data, not from the text of the source: active = inhibition above about 21%; inactive = the rest.

In the experiment the target is E3 ubiquitin-protein ligase UHRF1 (Homo sapiens) (UniProt Q96T88). Nature of the experiment: UHRF1 methylated DNA binding inhibitors, primary screen, counter-screen for MBD2 inhibitor project, biochemical, TR-FRET, human UHRF1, single concentration (AID 687016).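 Note: UHRF1 SRA domain binding a hemimethylated CpG hairpin DNA probe; 0% = median of test compound wells and 100% = reference inhibitor.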 To be noted: UHRF1 binding to methylated oligo, at 4.4 µM, hits give high values. A general note: Counterscreens check selectivity or assay interference.
Chain of E3 ubiquitin-protein ligase UHRF1 (Homo sapiens) (Q96T88 whole entry, looked up, the tested form may be a part): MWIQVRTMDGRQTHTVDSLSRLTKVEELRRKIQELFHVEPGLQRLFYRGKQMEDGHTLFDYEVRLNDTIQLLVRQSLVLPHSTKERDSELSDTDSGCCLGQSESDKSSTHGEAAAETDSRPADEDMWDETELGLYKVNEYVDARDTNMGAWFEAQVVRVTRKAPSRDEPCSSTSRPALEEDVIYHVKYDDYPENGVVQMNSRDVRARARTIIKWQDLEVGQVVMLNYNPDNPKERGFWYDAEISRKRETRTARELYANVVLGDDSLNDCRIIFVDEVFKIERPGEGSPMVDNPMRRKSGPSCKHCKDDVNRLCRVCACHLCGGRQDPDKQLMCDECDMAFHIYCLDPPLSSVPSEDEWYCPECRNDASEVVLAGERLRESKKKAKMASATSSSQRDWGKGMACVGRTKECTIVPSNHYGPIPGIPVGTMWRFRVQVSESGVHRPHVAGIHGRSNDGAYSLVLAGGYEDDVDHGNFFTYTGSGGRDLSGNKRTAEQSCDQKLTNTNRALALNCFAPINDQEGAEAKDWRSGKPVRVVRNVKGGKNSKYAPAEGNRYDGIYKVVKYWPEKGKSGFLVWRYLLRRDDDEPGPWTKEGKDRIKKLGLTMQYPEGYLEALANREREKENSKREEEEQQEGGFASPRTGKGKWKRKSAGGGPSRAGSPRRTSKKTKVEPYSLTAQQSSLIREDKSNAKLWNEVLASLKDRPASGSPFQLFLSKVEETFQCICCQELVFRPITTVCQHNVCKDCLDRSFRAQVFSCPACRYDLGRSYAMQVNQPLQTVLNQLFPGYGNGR
As for `O=S1(=O)c2c(cccc2N2CCSCC2)Oc2ccccc2CN1Cc1cn(Cc2ccc(F)cc2)nn1`, the inhibition was 2.59%.
With `Cc1cccc(NC(=O)C2CCCN(C(=O)Nc3ccc(F)cc3)C2)c1C` (stereo not drawn), the inhibition is 10.2%.
As to `CC(C)CNc1cccc2c1S(=O)(=O)N(Cc1cn(Cc3ccc(Cl)cc3)nn1)Cc1ccccc1O2`, the inhibition was 2.31%.
Consider `O=C(CSc1nc2ccccc2s1)NN=Cc1ccc(O)cc1O`, for which the inhibition is -4.05%.
Consider `CCOC(=O)CSc1nc(N2CCOCC2)c2c(c1C#N)CC(C(C)C)OC2` (stereo not drawn), for which the inhibition is 1.09%.
`Cc1cccc(Cn2c(N3CCN(c4ccccc4)CC3)nc3c2c(=O)n(C)c(=O)n3C)c1`: the inhibition was 23.8% (active).
`O=C(NCc1ccco1)c1ccc([N+](=O)[O-])cc1Cl`: the inhibition is 2.58%.
Regarding `O=S1(=O)c2c(cccc2N2CC[C@H](O)C2)O[C@@H]2CCN1C2`, the inhibition was 1.23%.
For the molecule `Cc1cc(C)n2ncc(C(=O)Nc3ccc4c(c3)OCCO4)c2n1`, the inhibition is -6.73%.
Regarding `COc1ccc(-c2[nH][nH]c(=O)c2NC(=O)c2ccc([N+](=O)[O-])cc2)cc1`, the inhibition was -5.21%.
With `Cc1ccccc1NC(=O)COC(=O)c1ccc(Sc2ncn[nH]2)c([N+](=O)[O-])c1`, the inhibition is -0.88%.
Take `Cc1cc2c(cc1C)N(Cc1ccccc1)C1=NCCCN12`: the inhibition is -2.05%.
As to `Cc1ccccc1NC(=O)CN1C(=O)N/C(=C\c2cccn2-c2cccc(C(=O)O)c2)C1=O`, the inhibition is 74.8% (active).
Take `COC(=O)[C@]1(C#N)CC(=O)N(CC2CCCCC2)[C@@H]1c1ccccc1`: the inhibition is 5.42%.
Next, `COc1ccc(CC(=O)Nc2ccc(-c3nnc(-c4ccc(C)cc4)o3)cc2)cc1`: 22.5% (active); `CCN(CC)CCNC(=O)Cn1cnc2sc(C)c(S(=O)(=O)N3CCOCC3)c2c1=O`: 6.01%; `Cc1ccc(CN2CC(C(=O)N3CCN(S(=O)(=O)c4ccccc4)CC3)CC2=O)cc1` (stereo not drawn): 9.15%.
In the case of `O=C(c1ccc(C(F)(F)F)cc1)N1CCC(=O)N([C@H](COCc2ccccc2)Cc2ccccc2)CC1`, the inhibition is -0.62%.
Turning to `Cc1cccc(NC(=O)CSc2nnc(CCNC(=O)OC(C)(C)C)o2)c1C`, the inhibition was 2.63%.
Take `COC(=O)C[C@@H]1CC[C@@H]2[C@@H](COc3ccc(NC(=O)Nc4ccc(F)c(F)c4)cc3C(=O)N2C)O1`: the inhibition is 0.81%.
With `O=S(=O)(c1ccccc1)N1CCC(c2nc3ccccc3o2)CC1`, the inhibition is -2.1%.
For `O=C(NCCOc1ccccc1F)Nc1ccc(Br)cc1`, the inhibition was 4.11%.
With `Cc1ccccc1CN1CCCCC(NC(=O)c2cccc(C#N)c2)C1=O` (stereo not drawn), the inhibition is -0.18%.
The result for `Cc1cc(NS(=O)(=O)c2ccc(NC(=O)CSc3nnc(SCc4ccc(F)cc4)s3)cc2)nc(C)n1` reads 3.58%; that for `O=C(Cn1cnc2ccccc21)N/N=C/c1ccco1`, -2.46%; that for `CC1CCN(C(=O)c2ncn3c2C(=O)N[C@@H](C)C3)CC1`, 22.7% (active).
Take `O=C(CN1CCC(NC(=O)NCc2ccccc2)CC1)Nc1ccc2c(c1)OCCO2`: the inhibition was 1.96%.
The result for `CC(C)c1ccc(C(=O)OC2CCOC2=O)cc1` (stereo not drawn) reads 0.68%; that for `CC(=O)c1cccc(-c2ccc(CN3C(CC(C)C)C(=O)N(Cc4cn(CC5CCCCC5)nn4)CCS3(=O)=O)cc2)c1` (stereo not drawn), 21% (active).
With `COc1ccc(Cc2n[nH]c(=S)n2NC(=O)Nc2ccc(C)cc2)cc1`, the inhibition is -1.17%.
The result for `O=C(COc1ccccc1)Nc1ccc(N2CCN(C(=O)c3cccs3)CC2)cc1` reads 44.9% (active); that for `CC(CCN1CCC(C(O)(c2ccccc2)c2ccccc2)CC1)Oc1ccc(C(F)(F)F)cc1` (stereo not drawn), 1.26%.
The result for `COc1ccc(Cn2cc(CN3[C@@H](CC(C)C)COc4cc(Br)ccc4S3(=O)=O)nn2)cc1` reads -1.35%; that for `CCC(=O)OCCCN1C(=O)CCC12CCC(c1ccccc1)CC2` (stereo not drawn), -3.69%; that for `O=C(Cc1cccs1)NCc1cccc(C(F)(F)F)c1`, 2.41%.
The result for `C[C@@H]1CN([C@@H](C)CO)C(=O)c2cccc(NC(=O)Nc3cccc4ccccc34)c2O[C@H]1CN(C)S(=O)(=O)c1ccccc1F` reads -3.8%.
With `CC(=O)C1=C(C)NC(=O)NC1c1ccc2c(c1)OCO2` (stereo not drawn), the inhibition was 0.08%.
The result for `Cc1ccc(-c2nc(C3CCCN(S(=O)(=O)c4ccc(Br)s4)C3)no2)cc1` (stereo not drawn) reads 1.59%.
`OC(C#CCN1CCOCC1)(c1ccccc1)C1CCCCC1` (stereo not drawn): the inhibition is 1.93%.
Take `Cc1ccc(-c2nn(-c3ccc(F)cc3)cc2C(=O)NCC(c2cccs2)N2CCOCC2)cc1` (stereo not drawn): the inhibition was -1.94%.
Next, `CCOC(=O)/C(=N\Nc1ccccc1Cl)N(C)C1CCS(=O)(=O)C1` (stereo not drawn): 23.3% (active); `Cc1cc2c(c(=O)n1C)C(C(C)C)C(C#N)=C(N)O2` (stereo not drawn): 0.11%; `Cc1ccc(S(=O)(=O)NCCC(=O)NNC(=O)C2COc3ccccc3O2)cc1` (stereo not drawn): -3.3%.
The result for `COc1ccc(-n2c(COc3ccccc3)nnc2SCC(=O)Nc2ccc3c(c2)OCO3)cc1` reads 0.77%.
As to `COc1ccnc(C(=O)N2CCC(Oc3cccnc3)CC2)c1`, the inhibition is -0.76%.
With `Clc1ccc(-n2c(COc3ccccc3)nnc2SCc2nc3ccccc3[nH]2)cc1`, the inhibition was -1.31%.
Turning to `C=CCn1c(=S)[nH]c2scc(-c3ccco3)c2c1=O`, the inhibition is 42% (active).
Next, `Fc1cccc(Cc2c(-c3cccc(Cl)c3)nc3ccc(Br)cn23)c1`: 1.63%; `O=C(O)CCCn1cc(NC(=O)COc2cccc(Cl)c2)cn1`: 5.22%.
Regarding `Nc1ncnc2c1ncn2[C@@H]1O[C@H](C(=O)N2CCSC2)[C@@H](O)[C@H]1O`, the inhibition is 2.48%.
Next, `CCOC(=O)/C(=N\Nc1cc(Cl)ccc1Cl)N1CCN(C)CC1`: -0.04%; `COc1ccc(-n2c(C)cc(C(=O)CSc3nnc(-c4cccs4)o3)c2C)cc1`: 23.6% (active); `CC(C)CNC(=O)OCc1cn(Cc2ccc(F)cc2)nn1`: 3.53%.
Take `COc1cccc2c1C(=O)c1c(O)c3c(c(O)c1C2=O)CC(O)(C(C)=NNC(=O)c1ccc(Cl)c(Cl)c1)CC3OC1CC(N)C(O)C(C)O1` (stereo not drawn): the inhibition is 96% (active).
As for `C=CCN1[C@H](CC(C)C)COc2cccc(N3CCCC3)c2S1(=O)=O`, the inhibition is -0.17%.
Take `Cc1cc(C)nc(NC(=S)N2CCN(c3ccc(C(F)(F)F)cn3)CC2)c1`: the inhibition is -0.11%.
As to `COc1c(C)cc(C(=O)C2CCCN(S(=O)(=O)c3c(C)noc3C)C2)cc1C` (stereo not drawn), the inhibition is 20.7% (active).
Take `FC(F)(F)c1ccccc1Cc1c(-c2ccccc2)nc2c3ccccc3ccn12`: the inhibition is 14.2%.
Regarding `CCCCCCCCNS(=O)(=O)/C=C/c1cc(C)ccc1CNC(=O)OC(C)(C)C`, the inhibition is -7.08%.
Consider `O=C(CN1C(=O)NC2(CCCC2)C1=O)OCCOc1ccc(F)cc1`, for which the inhibition was 0.11%.
Regarding `COC(=O)c1ccc2nc(-c3ccc(F)cc3)c(Cc3ccc(C)cc3)n2c1`, the inhibition is 22.9% (active).
For the molecule `CNS(=O)(=O)c1cccc(C(=O)OCC(=O)N2c3ccccc3NC(=O)C2(C)C)c1`, the inhibition is 5.39%.
As for `COc1cccc(C(=O)NC(=O)Nc2nc(C)cc(C(F)(F)F)n2)c1`, the inhibition is 0.01%.
With `CCC[C@H]1C(=O)CC[C@@]23CCCN2C(=O)CCC[C@@H]13`, the inhibition is -3.81%.
`O=C(Nc1nc(-c2ccco2)c(-c2ccco2)s1)c1ccco1`: the inhibition is 51.4% (active).
Take `N#Cc1ccc(-c2ccc(Cl)cc2)nc1Oc1ccc(F)cc1`: the inhibition is -1.28%.
The result for `O=C(N1CCOCC1)N1CC[C@H]2[C@H](CCCN2Cc2ccc(F)cc2)C1` reads -1.64%; that for `Cc1ccc(NC(=O)Cc2cccc(F)c2)c(S(=O)(=O)N2CCOCC2)c1`, 0.9%.
With `C=CCN(C)CC#Cc1ccccc1`, the inhibition was 1.63%.
As to `CCn1c(=O)n2n(c1=O)[C@@]1(C=C3CCCC[C@H]32)N=C(NC(=O)c2ccccc2)N(Cc2ccccc2)[C@H]1Cc1ccccc1`, the inhibition was 1.35%.
`Cc1c(NC(=O)c2c([N+](=O)[O-])cnn2C)c(=O)n(-c2ccccc2)n1C`: the inhibition is -1.94%.
For `COc1ccc(Cl)cc1NC(=O)COC(=O)c1ccc(Br)o1`, the inhibition was 0.18%.
Next, `COC(=O)[C@]12C[C@H](CC(=O)NCc3ccccc3)C(=O)N(CCc3ccc(OC)c(OC)c3)C1=C[C@H](C(C)(C)C)O[C@@H]2C`: -1.24%; `CCOCCOC(=O)C1=C(C)NC(=O)NC1c1ccc2c(c1)OCO2` (stereo not drawn): 31.3% (active); `COc1ccc(-c2nc3ccc(Br)cn3c2Cc2ccc(C)cc2)cc1OC`: 4.35%.
Take `COC(=O)c1ccc2nc(-c3cccc(Br)c3)c(Cc3ccccc3C(F)(F)F)n2c1`: the inhibition is 3.57%.
On to `O=C(Nc1ccccc1C(=O)N1CCCCC1)c1ccco1`, for which the inhibition is 3.17%.
As to `Cc1cccc(NC(=O)C2CCCN2S(=O)(=O)c2ccc(F)cc2)c1C` (stereo not drawn), the inhibition was 42.7% (active).
Next, `C=C(C)C#CC(Cc1ccccc1)N(CC1CC1)/C(N)=N/C(=O)OCc1ccccc1` (stereo not drawn): -3.18%; `CCN(CC)C(=O)CC[C@H]1CC[C@]2(CCCN(Cc3ccc(Cl)cc3)C2)O1`: -2.85%.
As for `COc1ccc(N2CCN(CCNS(=O)(=O)c3ccc(Cl)s3)CC2)cc1`, the inhibition was -0.57%.
`FC(F)(F)c1cccc(NC(=S)OC2CCC23CCC(c2ccccc2)CC3)c1` (stereo not drawn): the inhibition is -1.02%.
Take `C=CCN1C(=O)[C@H](CC(=O)NCCCN2CCCC2=O)[C@@]2(C(=O)OCC)CCCC=C12`: the inhibition is 1.86%.
In the case of `CCN(C(=O)[C@@H](C1CC1)[C@@H](O)c1ccc2ccccc2c1)c1ccccc1`, the inhibition is -2.68%.
With `Cc1ccccc1NC(=O)Cn1c(=O)n(CC2CCCO2)c(=O)c2ccccc21` (stereo not drawn), the inhibition was -0.24%.
For the molecule `Cc1ccc(Cn2cc(CN3[C@@H](C)COc4cc(Br)ccc4S3(=O)=O)nn2)cc1`, the inhibition was -1.6%.
`COc1ccc(S[C@]2(C(=O)N(C)C)CC(=O)N(c3ccc(OC)cc3)[C@@H]2c2ccc(OC)cc2)cc1`: the inhibition is 2.01%.
Next, `CC(C)Oc1ccc(C2NC(=O)NC2=O)cc1` (stereo not drawn): 25% (active).

The values are drawn from PubChem BioAssay AID687016 (The Scripps Research Institute Molecular Screening Center, 2013).
